In all, about 310,000 compounds went through this assay and about 3,800 (1.2%) were called active.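 The calls were made as follows: active = ratio B-score over 3 SD below the library mean, with starting fluorescence within 5 SD of its mean; inactive = the rest, inconclusive results apart.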 Only a selection was taken, and actives are over-represented in it overall.

The target of this experiment is Potassium channel subfamily K member 9 (Homo sapiens) (UniProt Q9NPC2). In words: blockers of human TASK-3 (KCNK9) channel – HEK293 cells, thallium flux, primary screen (AID 488922).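 As to B-score: negative B-score means less thallium flux so channel inhibition.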 To be noted: HEK293 KCNK9, FluxOR thallium flux fluorescence, at 10 µM; active compounds read low.
Potassium channel subfamily K member 9 (Homo sapiens), sequence (Q9NPC2 whole entry, looked up): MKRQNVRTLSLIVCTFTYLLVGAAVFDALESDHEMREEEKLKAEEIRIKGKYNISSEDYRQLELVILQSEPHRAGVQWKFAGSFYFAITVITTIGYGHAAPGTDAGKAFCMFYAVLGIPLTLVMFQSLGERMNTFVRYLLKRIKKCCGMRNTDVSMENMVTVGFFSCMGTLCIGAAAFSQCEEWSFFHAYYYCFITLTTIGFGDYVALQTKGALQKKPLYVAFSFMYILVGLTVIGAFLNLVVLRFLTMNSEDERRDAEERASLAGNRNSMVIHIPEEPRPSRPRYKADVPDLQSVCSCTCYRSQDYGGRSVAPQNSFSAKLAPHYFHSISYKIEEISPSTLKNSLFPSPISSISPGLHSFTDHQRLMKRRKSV
For `COc1ccccc1N1CC(C(=O)Nc2nnc(SCC(=O)NCC3CCCO3)s2)CC1=O` (configuration not stated), the B-score result is “inactive”. On to `COc1cc2c(C(=O)N(C)c3cc(Cl)ccc3OC)cn(C)c(=O)c2cc1OC`, for which the B-score entry was “inactive”.

For `COc1ccccc1N1N=C(c2cccs2)CC1c1ccccc1` (configuration not stated), the B-score entry was “inactive”. With `COc1cc(C(=O)Nc2oc(-c3ccccc3)c(-c3ccccc3)c2C#N)cc(OC)c1OC`, the B-score is -6.66 (active). With `CNC(=O)C(=O)N/N=C/c1ccccn1` the entry was “inactive”; with `COc1ccc(OCCCC(=O)NCCc2ccccc2)cc1`, “inactive”; with `C=CCn1c(SCC(=O)NC)nnc1C12CC3CC(CC(C3)C1)C2`, “inactive”.

For the compound `CCOC(=O)c1cc(C(=O)Nc2ccc(S(=O)(=O)Nc3ccc(OC)cc3)cc2)nn1C`, the B-score entry was “inactive”. With `COc1ccc(OC)c(CNC(=O)CCc2nc(-c3cccs3)no2)c1` the entry was “inactive”; with `CNC(=O)c1sc(Nc2ccc(OCc3ccccc3)cc2)nc1C`, “inactive”; with `COc1cccc(NC(=S)N(CCc2c(C)[nH]c3ccccc23)Cc2ccco2)c1`, -9.04 (active). With `O=S(=O)(Cc1noc(-c2ccc(OC(F)(F)F)cc2)n1)c1ccc(F)cc1` the entry was “inactive”; with `Brc1ccc(-c2noc(-c3ccccc3)n2)o1`, “inactive”. Take `CCCCCCCCCCOC(=O)Cn1c(COc2cccc(OC)c2)[n+](C)c2ccccc21`: the B-score was -17.1 (active).

In the case of `Cc1ccc(-c2csc(-c3c[nH]c4ccccc34)n2)cc1`, the B-score result is “inactive”. For `COc1ccc2nc(Nc3nc(-c4cc5ccccc5oc4=O)cs3)sc2c1`, the B-score is -6.66 (active).

Regarding `N/C(=N\OC(=O)COc1ccc([N+](=O)[O-])cc1)c1ccc(Br)cc1`, the B-score result was “inactive”.

Turning to `Brc1ccc(C2CC(c3ccccc3)=Nc3ccccc3N2)cc1` (configuration not stated), the B-score was -9.6 (active).

Turning to `O=C(CN1C(=O)S/C(=C\c2ccccc2Cl)C1=O)NC1C=CS(=O)(=O)C1` (configuration not stated), the B-score entry was “inactive”. With `Cc1ccc(SCC2=NNC(=O)C2)cc1` the entry was “inactive”. In the case of `O=C(Cn1cc(C(=O)c2cccs2)c2ccccc21)NCc1cccs1` it was -13.5 (active). In the case of `CC(=O)c1ccc(NC(=O)CCNS(=O)(=O)c2cc(Br)cnc2N)cc1` it was “inactive”.

Turning to `CN=C1SC(CC(=O)Nc2ccc(C(=O)O)cc2)C(=O)N1C` (configuration not stated), the B-score result was “inactive”. In the case of `Cc1[nH]nc(SCC(=O)NCC(C)C)c1[N+](=O)[O-]` it was “inactive”; in that of `Cc1cccc(NC(=O)c2sc3nc4c(c(-c5ccco5)c3c2N)CCC4)c1`, -10.4 (active); in that of `Cc1c(C(=O)NCCCc2ccccc2)cccc1[N+](=O)[O-]`, “inactive”. Turning to `CC1CCC(NC(=O)CNC(=O)c2ccc3ccccc3c2)CC1` (configuration not stated), the B-score entry was “inactive”. In the case of `N#Cc1c(NC(=O)CCCN2C(=O)c3ccccc3C2=O)oc(-c2ccccc2)c1-c1ccccc1` it was “inactive”; in that of `O=S(=O)(NC1CCCCC1N1CCN(c2ccccc2F)CC1)c1ccccc1` (configuration not stated), -7.59 (active). In the case of `CCOC(=O)[C@@H]1[C@H]2COc3cc(OC)ccc3[C@H]2N2C(=O)N(c3ccc(F)cc3)C(=O)[C@]12C` it was “inactive”; in that of `Cc1ccc(C2CC(=O)NC(SCC(=O)OCc3ccccc3)=C2C#N)o1` (configuration not stated), “inactive”.

On to `CC(C)(C)c1ccc(C(=O)NCc2ccco2)cc1`, for which the B-score result was “inactive”. As for `Brc1ccc(-c2csc(N/N=C/c3ccc4c(c3)OCO4)n2)cc1`, the B-score result was “inactive”.

For `Cc1cc(C)c(S(=O)(=O)N(C)CC(=O)NCC2CCCO2)c(C)c1` (configuration not stated), the B-score result was “inactive”. In the case of `CN(C)S(=O)(=O)c1cccc(NC(=O)COC(=O)C2(c3ccccc3F)CCCC2)c1` it was “inactive”; in that of `Cc1ccc(-c2csc(NCCc3nc4cc(Cl)c(Cl)cc4n3CCOCCO)n2)cc1`, -9.6 (active).

Turning to `CC(=O)Nc1ccc(/C=N/Nc2ccc(C(=O)c3c(C)cc4ccccn34)cc2[N+](=O)[O-])cc1`, the B-score result was “inactive”. Turning to `CC(C)Cc1nnc(NC(=O)CN2C(=O)NC3(CCCCC3)C2=O)s1`, the B-score result is “inactive”. In the case of `Cc1cc(C)n(CCNS(=O)(=O)c2ccc(Cl)cc2)n1` it was “inactive”; in that of `O=C(COC(=O)/C(=C/c1cccs1)c1cccs1)NCc1ccccc1Cl`, -9.72 (active); in that of `CN(Cc1ccccc1)C(=O)COC(=O)c1ccccc1Nc1ccccc1`, “inactive”. With `Cc1ccc(C(=O)N/C(=C\c2ccc(F)cc2)C(=O)NCCN2CCOCC2)cc1` the entry was “inactive”; with `O=P(O)(CN1CCCCCC1)C1Cc2ccccc2C1`, “inactive”; with `CNC(C)C#Cc1ccc2sc3cc(OC)c(OC)cc3c(=O)c2c1` (configuration not stated), “inactive”. Regarding `CCCCn1ccnc1C(=O)c1cccc(S(=O)(=O)N2c3ccccc3CC2C)c1` (configuration not stated), the B-score is -11.8 (active). In the case of `O=C(NN1C(=O)C2C3C=CC(O3)C2C1=O)c1ccccc1` (configuration not stated) it was “inactive”. With `O=C(NCCc1ccc(Cl)cc1)C1CCCN1C(=O)NCc1ccccc1` (configuration not stated) the entry was “inactive”. Turning to `NC(=O)c1ccc(NC(=O)COC(=O)c2c3c(nc4ccccc24)/C(=C\c2ccc4c(c2)OCO4)CCC3)cc1`, the B-score entry was “inactive”. In the case of `CC1CCCN(CCCNC(=O)CN2C(=O)COc3ccc(S(=O)(=O)N4CCOCC4)cc32)C1` (configuration not stated) it was “inactive”. As for `Cc1ccccc1C(=O)Nc1ccccc1NC(=O)c1ccccc1C`, the B-score result was “inactive”. In the case of `CCOC(=O)/C(=N\Nc1cc(Cl)ccc1Cl)N1CCN(C)CC1` it was “inactive”; in that of `O=C(COC(=O)c1c2c(nc3ccccc13)CCCC2)c1ccc(Br)s1`, -9.29 (active); in that of `CCOCCCNc1nc(-c2ccccc2)nc2ccccc12`, “inactive”. In the case of `Cc1ccc(NS(=O)(=O)c2ccc(-c3ccc(=O)[nH]n3)o2)c(C)c1`, the B-score result is “inactive”. In the case of `CC(=O)Nc1ccc(NC(=O)CN2C(=O)COc3ccc(S(=O)(=O)N4CCCCC4)cc32)cc1` it was “inactive”; in that of `CCc1ccc(NC(=O)NC(C)c2ccc3c(c2)OCO3)cc1` (configuration not stated), “inactive”; in that of `O=[N+]([O-])/C=C1\CCCCCN1`, “inactive”. In the case of `COc1ccccc1C(c1nnnn1C(C)(C)C)N1CCN(Cc2ccccc2)CC1` (configuration not stated) it was -21.5 (active); in that of `Cc1ccccc1N1CCN(CC(=O)NCc2ccc(Cl)cc2)CC1`, “inactive”. With `COc1cccc(N2CC(NC(=O)c3ccc4ccccc4c3)CC2=O)c1` (configuration not stated) the entry was “inactive”; with `O=C(COc1ccc(Cl)cc1Cl)N/N=C/c1ccccn1`, -9.19 (active).

With `Cc1ccnc(SCCn2c(N(C)Cc3ccccc3)nc3c2c(=O)n(C)c(=O)n3C)n1`, the B-score result is “inactive”. With `Cc1ccc(OCCNC(=O)CN2C(=O)NC3(CCCC3)C2=O)cc1` the entry was “inactive”; with `O=C(CN1CCN(Cc2ccccc2)CC1)Nc1ccc(F)c(F)c1`, “inactive”. With `O=C(CSc1ccccc1)Nc1cc(Cl)ccc1Oc1ccccc1` the figure was -8.08 (active). In the case of `Cn1ncc2c(N3CCCCC3)nc(NCCCO)nc21` it was “inactive”; in that of `Cc1ccc(CCNC(=O)C2CCN(S(=O)(=O)N3CCCC3)CC2)cc1`, “inactive”; in that of `COc1ccc(C(C)=O)cc1COc1ccc(Cl)c(C)c1`, -10.5 (active). Consider `CN(CC(=O)Nc1ccc(F)cc1)CC(=O)Nc1ccc(Cl)c(S(=O)(=O)N2CCOCC2)c1`, for which the B-score result was “inactive”. `Cc1ccc(C2NC(C(=O)O)CS2)cc1` (configuration not stated): the B-score entry was “inactive”. Take `Cc1n[nH]c(=O)c2c1nnn2Cc1ccc(F)cc1`: the B-score entry is “inactive”. With `COc1ccccc1C(=O)NN1C(=O)C2C3C=CC(O3)C2C1=O` (configuration not stated) the entry was “inactive”. With `CCCCNC(=O)N1CCN(S(C)(=O)=O)CC1` the entry was “inactive”; with `Cc1c(OC(C)C(=O)N[C@@H](Cc2ccccc2)C(=O)O)ccc2c3c(c(=O)oc12)CCCC3` (some centres not stated), “inactive”. With `O=C(COC(=O)c1ccccc1)Nc1ccccc1Sc1ccccc1` the figure was -9.75 (active); with `COc1ccccc1C1C(C#N)=C(N)Oc2c1c(-c1ccccc1)nn2-c1ccccc1` (configuration not stated), “inactive”; with `COc1ccc(C(=O)CSc2nc(C)cc(C)n2)cc1[N+](=O)[O-]`, “inactive”. Regarding `COc1ccc(C2=NS(=O)(=O)N(C)C(C(=O)N3CCCCC3)=C2)cc1`, the B-score result was “inactive”. Consider `CC1(C)CC(=O)CC2(C1)NCC(c1ccccc1Cl)c1c2[nH]c2ccccc12` (configuration not stated), for which the B-score is -14.9 (active). With `Cc1ccc(C)c(NC(=O)CSc2nnc(Cc3cccn3C)n2-c2ccc(F)cc2)c1` the entry was “inactive”; with `Cc1c(Cl)cccc1NC(=S)N(Cc1ccccc1)Cc1cccnc1`, “inactive”.

For `CCOn1c(SC(C)C)nc2ccccc2c1=O`, the B-score result was “inactive”. In the case of `O=C(/C=C/c1cccc(C(F)(F)F)c1)N1CCN(c2ccccn2)CC1` it was “inactive”; in that of `CC(C)CC(COCc1ccc(Cl)cc1)N1CCN(C(=O)c2ccc(C(F)(F)F)cc2)CCC1=O` (configuration not stated), -8.19 (active); in that of `CCNCCC(=O)N1c2ccccc2Sc2ccc(NC(=O)OCC)cc21`, “inactive”. In the case of `Cc1ccccc1NC(=O)CNc1ccccc1N1CCCCC1` it was “inactive”. Turning to `CC(/C=N/NC(=O)c1ccncc1)=C\c1ccco1`, the B-score result is “inactive”. With `O=C(NCC1CCCO1)c1cc2c([nH]c3ccccc32)c(-c2ccc(F)cc2)n1` (configuration not stated) the entry was “inactive”; with `COc1ccc(Nc2ncnc3sc(-c4ccccc4)cc23)c(OC)c1`, -9.69 (active). As to `COc1cccc(OC)c1C(=O)Nc1sc2c(c1C(N)=O)CCCC2`, the B-score was -11.2 (active). With `CC1CCN(S(=O)(=O)c2nnc(NC(=O)COc3ccccc3F)s2)CC1` the entry was “inactive”; with `CN(c1ccccc1)S(=O)(=O)c1cccc(C(=O)NNC(=O)c2ccncc2)c1`, “inactive”.

With `CN1CC(=O)N=C1N`, the B-score result was “inactive”. In the case of `COc1ccc2[nH]c(=O)c(CN(Cc3nnnn3CCc3ccccc3)CC3CCCO3)cc2c1` (configuration not stated) it was “inactive”; in that of `COc1cnc(SCc2ccc(Cl)c(Cl)c2)nc1Cl`, “inactive”. With `CCc1ccc(N(CC)c2ncnc3nc[nH]c23)cc1` the entry was “inactive”; with `COc1cccc(NC(=S)NCCCN2CCOCC2)c1`, “inactive”; with `Cc1ccccc1NC(=O)COc1cccc2c1CCNC2=O`, “inactive”.

Regarding `Cc1cc(=O)oc2c1ccc1ccccc12`, the B-score result is “inactive”. In the case of `CCOc1ccc2[nH]c(=O)c(CN(Cc3nnnn3Cc3ccccc3)CC3CCCO3)cc2c1` (configuration not stated) it was “inactive”. With `CCc1ccccc1NC(=O)/C(=C/c1ccccc1)c1ccccc1` the figure was -8.86 (active); with `COC(=O)CCCC1=CC2=C(c3ccccc3)C(=O)C(C)(OC(=O)C3CCCC3)C(=O)C2=CN1c1ccc(OC)cc1` (configuration not stated), “inactive”.

The values are drawn from PubChem BioAssay AID488922 (Johns Hopkins Ion Channel Center, 2010).
